Measurements as given in ChEMBL document CHEMBL3988442, “University of Dundee, Small-Polar-MMV Screening Library” (2021).
Out of some 38,000 compounds screened, about 1,200 (3.2%) showed an effect of 50% or more. The median lay at about -58%. Many of the other results were omitted from the sample, so strong results are more common in it than they were.

tested on: Plasmodium falciparum; experiment: Calibr Malaria Delayed Death Assay SOP; type: functional, organism-based; parameters: scale not given: in the data most compounds retested in dose-response had high values; details: concentration 4.99e-06 (unit not given; other assays of the set use mol/L)

SMILES | Percent Effect [%]
CCS(=O)(=O)N1CCC2(CC1)c1ncc(-c3cccnc3)n1CCN2C | -142.7
CCc1ccc(C(C)NCc2nccn2Cc2ccccc2)o1 (stereo not given) | -17.05
O=C(NCC(c1cccs1)N1CCOCC1)c1ccc(F)cc1Cl (stereo not given) | -47.97
Cc1cc(CN2CCN(c3ccnc(-c4ccccc4)n3)CC2)no1 | -117.2
O=C(CCN1CCCC1C1CCCCC1)N1CCc2sccc2C1 (stereo not given) | 58.84
Cc1cc(CNC(=O)NCC(O)c2cccc(F)c2)no1 (stereo not given) | -84.11
CSc1ncnc(NCc2ccccc2F)c1C#N | -23.93
CCn1cc(CNCC(c2ccc(C)s2)N2CCOCC2)cn1 (stereo not given) | 64.77
CN(C)c1cc(C(=O)NCC2(c3ccc(F)cc3)CC2)ccn1 | -97.96
O=C(O)[C@@H]1CN(C(=O)c2ccc(F)c(F)c2)C[C@H]1c1cccc(F)c1 | -108.3
CC(C)Cc1nc(NC(=O)c2cccnc2)n[nH]1 | -46.29
Cc1cccc(CN2C[C@@H]3CCCO[C@@H]3[C@H](NS(C)(=O)=O)C2)n1 | -67.26
N#CCCN(Cc1cccnc1)C(=O)c1ccn(-c2ccccc2)n1 | -29.34
COc1c(C)cnc(CNC(=O)c2cnc3onc(C)c3c2)c1C | -29.67
CSCC(=O)N1CCc2nc(C)nc(NCc3ccccc3)c2CC1 | -13.73
Cc1cccc(-n2nnnc2C(C)(C)Nc2ccccc2C)c1 | -66.56
Clc1cc(Cl)cc(CN2CCC(NCc3ncc[nH]3)CC2)c1 | 83.8
Cc1ccnc(OC[C@]23COC[C@H]2CN(C(=O)C2=CCCCC2)C3)n1 | -29.48
O=C(CN1CCCC1c1nc2cc(F)ccc2[nH]1)NCc1ccccn1 (stereo not given) | -65.25
CCC(NCc1ccccc1)c1ccccc1OCC(=O)NC (stereo not given) | 63.6
COc1ccc2nnc(C(=O)NCC3CCCC3)nc2c1 | -78.39
CN1C(=O)C2(CCCN(C(=O)c3ccc(=O)n(C)n3)C2)c2ccccc21 (stereo not given) | -36.85
Fc1ccc(CC2CCN(Cc3cscn3)CC2)cc1 | 50.2
COc1ccc(CN2CC[C@H](O)[C@@H]2Cc2cnn(C)c2)cc1.O=C(O)C(F)(F)F | -6.903
O=C(NC1CCS(=O)(=O)C1)c1cc(Sc2ncccn2)ccn1 (stereo not given) | -115.2

SMILES | Percent Effect [%]
Cc1cc(NC(=O)CN(c2ccccc2)C(C)C)on1 | -10.54
CCn1c(SCC(=O)O)nnc1C(C)NC(=O)c1ccc(Cl)cc1 (stereo not given) | -146.1
Cc1nc2c(c(NCC(O)C(F)(F)F)n1)CCNCC2 (stereo not given) | -130.8
CC(C)Oc1ncccc1CNC(=O)c1ccc(=O)[nH]n1 | -94.73
COc1ccccc1N1CCC(CNCc2cccc(C#N)c2)C1 (stereo not given) | 0.8345
CC(c1cccnc1)N1CCN(CCO)CC1 (stereo not given) | -98.51
CN(CCCO)C(=O)c1cc(COc2ccc3c(c2)CCCC3)on1 | -142.4
Cc1nc(CN2CCC3(CCN(Cc4cnn(C)c4)CC3)C2=O)cs1.O=C(O)C(F)(F)F.O=C(O)C(F)(F)F | -122
CN1CCCCc2c1nc1c(c2N)CCCC1 | 64.21
CCC(NC(N)=O)c1ccccc1OCC(=O)N1CCCC1 (stereo not given) | -42
COc1cc(N2C[C@H]3CCC[C@@H](CN4CCOCC4)[C@H]3C2)ncn1.O=C(O)C(F)(F)F | -88.21
CCCNC(=O)c1cccc(CNCc2csc(C(C)(C)C)n2)c1 | 23.22
COc1ccc(C2(NC(=O)c3ccc(=O)n(C)n3)CCCC2)cc1 | -78.19
Cc1ccc(C2(CN(C)Cc3snnc3C)CCNCC2)nc1 | -24.27
CN(Cc1cc2n(n1)CCNC2)Cc1n[nH]c2c1CCCCC2 | -6.476
O=C(NS(=O)(=O)c1ccc(Cl)cc1F)c1cccc2c1OCCO2 | -91.83
CSc1ccc2c(C)cc(N[C@@H](C)CO)nc2c1 | 13.21
Cc1ccc(CN2CCC3(CC2)CC3CN(C)Cc2cccnc2)o1.O=C(O)C(F)(F)F.O=C(O)C(F)(F)F.O=C(O)C(F)(F)F (stereo not given) | 69.86
Cc1oc(-c2nc(C#N)c(NC(C)C)o2)cc1S(=O)(=O)N1CCCC1 | -121.8
O[C@H]1[C@H](NCCc2cnccn2)c2ccccc2C12CCNCC2 | -10.61
COc1ncc(C2(O)CCN(Cc3cc(F)cc(F)c3)CC2)c(OC)n1 | -99.52
O=C(O)C(F)(F)F.O=C(O)C(F)(F)F.c1cnc(N2CC3(CCN(Cc4ccncc4)C3)C2)nc1 | -113.7
COc1ccc(C[C@H]2CN(C(=O)c3cscn3)CC[C@@H]2OC)cc1 | -91.5
Cc1ccc(CCNC(=O)CC2COCCN2S(=O)(=O)N(C)C)o1 (stereo not given) | -12.87
O[C@H]1[C@H](NCCSc2ccccn2)c2ccccc2C12CCNCC2 | 23.57

SMILES | Percent Effect [%]
NC(=O)CS(=O)(=O)Cc1csc(-c2ccc(F)cc2)n1 | -114.2
Cc1ccc(S(=O)(=O)N(CC(N)=O)CC(C)C)cc1C | -27.83
O=C(O)C(F)(F)F.O=C(O)C(F)(F)F.O=C(O)C(F)(F)F.OCCN1CCC2(CC1)CC(NCc1ccccn1)c1ccccc1O2 (stereo not given) | 70.8
CN(C)CCN1CCN(C)c2nc(-c3ccccc3)ncc2C1=O | -20.71
O=C(c1ccc[nH]1)N1CCOCC2(CCN(C3CCOCC3)C2)C1 (stereo not given) | -29.73
Cc1ccc(C(C)NCc2cn(CCC(N)=O)c3ccccc23)cc1C (stereo not given) | 82.29
CN1[C@H](CN2CCCC2)C[C@@H]2CN(C(=O)Cc3cccs3)CC[C@@H]21.O=C(O)C(F)(F)F.O=C(O)C(F)(F)F | -31.64
CS(=O)(=O)N1CCc2c(cccc2NC(=O)NC2CCCC2)C1 | -76.44
Cc1ccc(NC(=O)NCCc2cnn(C)c2)c(N(C)C)n1 | -69.56
COCC1COCCC12CCN(Cc1cccs1)CC2.O=C(O)C(F)(F)F (stereo not given) | -9.919
Cc1occc1C(=O)N1C[C@@H]2OCCN(CCN3CCCC3)[C@@H]2C1.O=C(O)C(F)(F)F.O=C(O)C(F)(F)F | -96.04
O=C(C1CNCCO1)N1CCC(c2cc(N3CCCC3)ncn2)CC1 (stereo not given) | -72.24
COC(C)Cc1nc(-c2cnn3c(C)cc(C)nc23)no1 (stereo not given) | -0.05951
CC(=O)N1CCN(CCNS(=O)(=O)c2cc(F)cc(F)c2)CC1 | -120.9
CNS(=O)(=O)c1cccc(C(C)NCc2ccc(F)cc2F)c1 (stereo not given) | -6.511
CN(Cc1ccoc1)C(=O)C1(Oc2ccc(Cl)cc2)CCNCC1 | 67.21
N#CCCN(C(=O)CN1CCCC1C1CCCCC1)c1ccccc1 (stereo not given) | 50.3
COc1ccc(CN2C[C@@H]3OCCN(CCN4CCCC4)[C@@H]3C2)cc1.O=C(O)C(F)(F)F.O=C(O)C(F)(F)F.O=C(O)C(F)(F)F | 62.07
COc1ccccc1N1CCC(N2CCOCC(CO)C2)CC1 (stereo not given) | 27.34
Cc1cccnc1CC(C)Nc1ncc(C)c(N(C)C)n1 (stereo not given) | 44.79
CCCNc1ccc(C(=O)NCCc2ccc(Cl)cc2)cn1 | -35.94
Cc1cnc(-n2cnnc2)c(-c2cccc3c2CCNC3)c1 | -33.7
CCn1cc(CN2CCC(c3[nH]ncc3S(C)(=O)=O)C2)cn1 (stereo not given) | -50.8
COCCN1C[C@H]2CCC[C@@H](CNc3ncccn3)[C@H]2C1.O=C(O)C(F)(F)F.O=C(O)C(F)(F)F | 19.85
Cc1cnn(CC2CCCN2Cc2nc3ccccc3nc2C)c1 (stereo not given) | -94.42

SMILES | Percent Effect [%]
Cc1ccc(OCCC(=O)N2CCOCC2c2ncon2)cc1C (stereo not given) | -113.3
COCCN(CCOC)Cc1c(C)nc2ccccc2c1O | -60.42
Cc1ncc(CN(C)CC(O)c2ccc(OC(F)(F)F)cc2)s1 (stereo not given) | 62.45
Cn1cccc1C(O)CNC(=O)COc1ccccc1F (stereo not given) | -31.9
Cc1cc(CN2CCC(C3CCN(Cc4cccnc4)CC3)C2)[nH]n1 (stereo not given) | 8.003
CCn1cc(-c2n[nH]c(=O)n2-c2ccc3c(c2)OCO3)c(C)n1 | -101.4
CC[C@H]1CN2CC[C@H]1C[C@@H]2CNC(=O)Nc1cccc(C(F)(F)F)c1 | -88.31
CCc1nc(NCC2CCCN(C(=O)C3CC3)C2)c2cnn(C)c2n1 (stereo not given) | -178
CCc1ccc2nc(C)cc(C(=O)N[C@@H]3CCCNC3)c2c1 | 64.11
O=C(Nc1nc2c(s1)CN(S(=O)(=O)C1CC1)CC2)c1ccsc1 | -79.83
O=C(c1ccc(S(=O)(=O)NCc2ccon2)cc1)N1CCOCC1 | -26.34
CC(C)C(NC(=O)NCCNc1ncccn1)c1cccs1 (stereo not given) | -40.63
O=C(COCC(=O)N(c1ccccc1)c1ccccc1)N1CCCCC1 | -158.5
CCOCc1ccc(CNC2=NCCCN2)cc1.I | 55.49
COc1cc(CN2CCCC23CCN(c2ccccn2)CC3)ccc1F | 1.862
CC(CNS(=O)(=O)c1cccc(Cl)c1)N1CCN(C)CC1 (stereo not given) | 77.12
COc1cccc(C2(C(=O)NC3CCc4nccn4C3)CCCC2)c1 (stereo not given) | 52
N#Cc1c(N)nc2c(c1-c1c[nH]nc1C1CCCCC1)CNCC2 | 6.508
CCCN(C(=O)CN1CCn2c(nnc2C2CC2)C1)C1=CCCCC1 | -109.1
O=C(O)C(F)(F)F.O=C(O)C(F)(F)F.O=C(O)c1c(-c2cncnc2)ncc2c1CCN(Cc1ccco1)C2 | -132.8
CCC(CC)NC(=O)c1cccnc1N1CCCC1c1ccccn1 (stereo not given) | -135.6
O=c1cc(Cn2ccnc2)nc2n1CCCN(Cc1ccncc1)C2 | -42.89
COc1ccc(Cn2c(Cc3c(C)n[nH]c3C)n[nH]c2=O)cc1 | -40.64
C[C@]1(O)CN(Cc2cccc(C(=O)O)c2)CC[C@@H]1Oc1cccc(F)c1 | -94.06
O=c1[nH]nc2c(S(=O)(=O)N3CCCCC3)cccn12 | -53.1
